Our source for the growth values is PubChem BioAssay (NCI).

Each structure is given as a SMILES string. Several values for one entry are separate records, joined by “and”; a condition that tells them apart may be missing. Identical values can stand only once. The panel holds about 83,000 compounds, 20% with a hit somewhere; the sample as a whole holds those more often.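 In brief: 96-well plates, 48 h treatment, single concentration, percent growth endpoint.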 Activity calls are given as the source filed them. How the source made its calls: active means growth percent below 10; inactive means the rest.

In this assay the test system is HL-60(TB) leukemia. The assay is described as follows: NCI-60 one-dose screen, 48 h (100 = growth as untreated, 0 = no growth, -100 = all killed). As to conditions: 10 µM unless noted.
Take `COc1cc(C2CC(c3ccc(Oc4ccc(Cl)cc4)cc3)=NN2c2nc(-c3ccc(Cl)cc3)c(C#N)c(N3CCOCC3)n2)cc(OC)c1OC` (stereo unspecified): the growth is 102% (inactive).
The figure for `COc1ccc(/C=C/C(=O)c2ccc(S(=O)(=O)NCCNc3nc(Nc4ccc(F)cc4)nc(N(C)C)n3)cc2)cc1` is 17.2% (inactive).
The figure for `O=C(/C=C1\C(=O)N(Cc2ccccc2)c2ccccc21)c1cc2ccccc2oc1=O` is 93% (inactive); for `C#CCOc1ccc(/C=N/Nc2nc(-c3ccc(Cl)cc3)cs2)cc1OC` it is 20.1% (inactive); for `CN1C(=O)N(C)C2SC(N/N=C/c3cccs3)=NC21` (stereo unspecified) it is -19.5% (active).
In the case of `COc1ccccc1/C=C/c1cccc(NC(=S)NCCCCN(C)C)c1`, the growth is -41.7% (active).
The figure for `Cn1cc(-c2nnc(N)nc2-c2c[nH]c3ccc(F)cc23)c2cc(Br)cnc21` is 47.1% (inactive); for `O=C(/C=C/Nc1ccc(F)cc1F)c1ccc2c(c1)Nc1ccccc1S2` it is 26.9% (inactive); for `CN1CCN(Cc2ccc(NC(=O)c3cncc(C#Cc4cnc5ccc(N[C@@H]6CCOC6)nn45)c3)cc2C(F)(F)F)CC1` it is -57.9% (active).
To `COc1ccc(C(=O)CSc2nnc(-c3c[nH]c4ccccc34)n2-c2ccccc2)cc1` belongs 81.3% (inactive).
To `COc1cccc(COc2ccc(NC(=O)Nc3ccc(Cl)c(C(F)(F)F)c3)cc2)c1` belongs 17.8% (inactive); to `O=c1nc(-c2ccccc2)cc(-c2cc3ccccc3nc2Cl)[nH]1`, -34.7% (active); to `Cc1ccc(CSc2nc(-c3ccc(F)cc3)c(C#N)c(=O)[nH]2)cc1`, 56.6% (inactive).
Take `C=C1CCC2C3(C)COC(c4ccccc4)OC3CCC2(C)C1CC(NCc1ccccc1)C1=CCOC1=O` (stereo unspecified): the growth was 43.6% (inactive).
To `C=C1CC[C@@H]2[C@]3(C)COC(c4cn[nH]c4-c4ccc(OC)cc4)O[C@@H]3CC[C@@]2(C)[C@@H]1C/C=C1/C(=O)OCC1O` (stereo partly specified) belongs 1.59% (active); to `CCOC(=O)c1c(CSc2ccccc2)n(C)c2cc(CN(C)C)c(O)c(CN(C)C)c12`, 52.2% (inactive); to `CC(=O)c1ccc(Nc2nc(SCCC(C)C)nc(-c3ccc(F)cc3)c2C#N)cc1`, 91.8% (inactive).
To `O=C1Nc2ccc(F)cc2/C1=C/c1cccc(OCc2ccccn2)c1` belongs 7.92% (active); to `Cc1cc2nc3c4ccccc4n(CCO)c3nc2cc1C`, 101% (inactive).
The figure for `Cn1cc(-c2cc(N)n3nc(-c4c[nH]c5ccc(Br)cc45)cc3n2)c2cc(Br)cnc21` is -44.2% (active).
Regarding `CS(=O)(=O)Nc1cccc(-n2c(COc3ccc(OC(F)(F)F)cc3)nc3ccccc32)c1`, the growth is 111% (inactive) and 95.1% (inactive).
The figure for `Cc1cc(Cl)ccc1NC(=O)Nc1ccc(-c2ccc3c(c2)NC(=O)/C3=C\c2ccc[nH]2)cc1` is 78.9% (inactive); for `O=[N+]([O-])c1ccc(/C=C/c2nc3ccccc3n3c(=S)[nH]nc23)cc1` it is 79.1% (inactive); for `O=C(COc1ccc(/C=C2/C(=O)Nc3ccc(Cl)cc32)cc1)Nc1ccc(Br)cc1` it is 10.3% (inactive).
With `COC(=O)c1c(C(=O)OC)c2c3ccccc3c3ccccc3n2c1C(=O)C(F)(F)F`, the growth is 107% (inactive).
The figure for `C#CCOc1ccc(/C=N/Nc2nc(-c3cc4cc(Br)ccc4oc3=O)cs2)cc1OC` is 71.1% (inactive).
